Experimental data as given in PubChem BioAssay (Tox21).
Inconclusive results are not listed. Activity calls are given as the source filed them. Unless noted, calls follow the shape of the dose curve; as a rule, active = well fitted curve in the direction sought with a large enough effect in the repeat runs; inconclusive = weak or mixed curves; inactive = no such curve, though single readings can be large; an effect the other way counts as inactive or inconclusive.

Tests used:
[1] = qHTS assay for small molecule agonists of the p53 signaling pathway (AID 651631; calls by dose curve; also: nearly all actives have a fitted effect of over 15% in size)
Procedure, shortened: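 Quantitative high-throughput format: 4,000 p53RE-bla HCT-116 cells/well, 5 h pre-incubation, 16 h compound exposure at 37 °C, 2 h room-temperature substrate step, fluorescence intensity measured.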

Aromatase (Homo sapiens) = Aromatase (Homo sapiens) (UniProt P11511); experiment: qHTS assay to identify aromatase inhibitors (AID 743083); also: series mostly up to about 70 µM; nearly all actives have a fitted effect of over 55% in size
Sequence of Aromatase (Homo sapiens) (P11511 whole entry, looked up): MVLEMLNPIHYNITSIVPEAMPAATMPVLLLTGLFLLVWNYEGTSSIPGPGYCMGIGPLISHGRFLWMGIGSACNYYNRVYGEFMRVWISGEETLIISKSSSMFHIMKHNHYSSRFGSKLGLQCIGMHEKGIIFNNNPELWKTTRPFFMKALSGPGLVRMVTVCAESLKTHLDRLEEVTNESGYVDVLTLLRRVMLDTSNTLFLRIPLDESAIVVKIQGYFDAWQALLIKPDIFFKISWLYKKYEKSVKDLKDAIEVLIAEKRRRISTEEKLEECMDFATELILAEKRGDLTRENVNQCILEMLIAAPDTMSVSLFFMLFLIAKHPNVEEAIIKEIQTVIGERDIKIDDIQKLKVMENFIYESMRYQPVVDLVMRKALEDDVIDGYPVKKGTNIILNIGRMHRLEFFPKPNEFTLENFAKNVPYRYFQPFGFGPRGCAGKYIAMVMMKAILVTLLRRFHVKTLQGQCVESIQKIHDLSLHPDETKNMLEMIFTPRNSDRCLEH

[2] = target: Acetylcholinesterase (Homo sapiens) (UniProt P22303); experiment: Acetylcholinesterase (AChE) small molecule antagonists: enzyme-based qHTS assay with human liver microsomes (AID 1347399; calls by dose curve; also: nearly all actives have a fitted effect of over 60% in size); conditions: Potency: qHTS inhibition; outcome: qHTS inhibition
Sequence of Acetylcholinesterase (Homo sapiens) (P22303 whole entry, looked up): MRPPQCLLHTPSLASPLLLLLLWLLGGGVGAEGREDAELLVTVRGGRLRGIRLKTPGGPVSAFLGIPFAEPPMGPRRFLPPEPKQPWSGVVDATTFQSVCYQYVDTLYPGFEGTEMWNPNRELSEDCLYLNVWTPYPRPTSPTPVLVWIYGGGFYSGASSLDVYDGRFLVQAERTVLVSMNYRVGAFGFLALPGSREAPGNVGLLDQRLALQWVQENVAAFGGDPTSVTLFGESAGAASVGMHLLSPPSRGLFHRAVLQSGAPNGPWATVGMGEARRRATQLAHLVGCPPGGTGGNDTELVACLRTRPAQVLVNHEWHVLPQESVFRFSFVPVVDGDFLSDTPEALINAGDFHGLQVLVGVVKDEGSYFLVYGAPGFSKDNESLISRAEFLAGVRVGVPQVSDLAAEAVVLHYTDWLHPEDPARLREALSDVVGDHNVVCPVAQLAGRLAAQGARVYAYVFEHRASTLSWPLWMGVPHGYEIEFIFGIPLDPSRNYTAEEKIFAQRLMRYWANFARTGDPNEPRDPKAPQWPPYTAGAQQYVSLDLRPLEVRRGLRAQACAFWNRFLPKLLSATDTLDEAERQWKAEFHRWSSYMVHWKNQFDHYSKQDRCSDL
Procedure, shortened: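 Recombinant human AChE (50 mU/mL in the enzyme mix) and human liver microsomes (0.25 mg/mL final) were preincubated with compound and NADPH (0.25 mg/mL final) for 30 min at 37 C. Acetylthiocholine/DTNB was then added; thiocholine was read colorimetrically after 10 min at room temperature.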

[3] = qHTS assay for small molecules that induce genotoxicity in human embryonic kidney cells expressing luciferase-tagged ATAD5 (AID 651632); also: nearly all actives have a fitted effect of over 15% in size
Procedure, shortened: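 Quantitative HTS in HEK293T expressing luciferase-tagged ATAD5, whose levels rise upon DNA damage. Exposure ran 16 hr at 37C and 5% CO2, with luminescence read 30 min after Amplite addition at room temperature.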

[4] = qHTS assay for small molecule agonists of the p53 signaling pathway - cell viability (AID 651633; calls by dose curve;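 also: p53RE-bla HCT reporter cells with a stable beta-lactamase p53 reporter; series mostly up to about 83 µM; nearly all actives have a fitted effect of over 30% in size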)
Procedure, shortened: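 p53RE-bla cells, seeded at 4,000 per well and rested 5 h at 37 C/5% CO2, received compounds in DMSO for 16 h at 37 C. CellTiter-Glo was then added, and luminescence was read after 30 min at room temperature to gauge cytotoxicity.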

[5] = qHTS assay for small molecules that induce genotoxicity in human embryonic kidney cells expressing luciferase-tagged ATAD5 - cell viability (AID 651634; calls by dose curve; also: nearly all actives have a fitted effect of over 25% in size)
Procedure, shortened: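 After 15.5 hr incubation with compound at 37C, 5% CO2, HEK293T ATAD5-luciferase cells received CellTiter-Fluor reagent; fluorescence intensity was quantified following 30 min at 37C.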

[6] = qHTS assay for small molecule disruptors of the mitochondrial membrane potential - cell viability (AID 720634; calls by dose curve;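 also: human HepG2 liver cancer cells; series mostly up to about 83 µM; nearly all actives have a fitted effect of over 20% in size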)
Procedure, shortened: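 ATP-based luminescent viability readout (CellTiter-Glo, 30 min, room temperature) in HepG2 cells multiplexed with the m-MPI membrane potential dye; compound exposure lasted 1 hr at 37 C.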

[7] = qHTS assay for small molecule disruptors of the mitochondrial membrane potential (AID 720635)
Procedure, shortened: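 HepG2 cells (2,000/well) attached overnight at 37C, then took compound for 1 hr at 37C, 5% CO2. Mito-MPS dye was added for 30 min; fluorescence was read at 490/535 nm (monomers) and 540/590 nm (aggregates).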

[8] = target: Glucocorticoid receptor (Homo sapiens) (UniProt P04150); experiment: qHTS assay to identify small molecule agonists of the glucocorticoid receptor (GR) signaling pathway (AID 720691; active = well fitted activation curve with a large enough effect in the signal ratio in the repeat runs, not every such curve was filed as active; the % refers to the signal ratio)
Sequence of Glucocorticoid receptor (Homo sapiens) (P04150 whole entry, looked up): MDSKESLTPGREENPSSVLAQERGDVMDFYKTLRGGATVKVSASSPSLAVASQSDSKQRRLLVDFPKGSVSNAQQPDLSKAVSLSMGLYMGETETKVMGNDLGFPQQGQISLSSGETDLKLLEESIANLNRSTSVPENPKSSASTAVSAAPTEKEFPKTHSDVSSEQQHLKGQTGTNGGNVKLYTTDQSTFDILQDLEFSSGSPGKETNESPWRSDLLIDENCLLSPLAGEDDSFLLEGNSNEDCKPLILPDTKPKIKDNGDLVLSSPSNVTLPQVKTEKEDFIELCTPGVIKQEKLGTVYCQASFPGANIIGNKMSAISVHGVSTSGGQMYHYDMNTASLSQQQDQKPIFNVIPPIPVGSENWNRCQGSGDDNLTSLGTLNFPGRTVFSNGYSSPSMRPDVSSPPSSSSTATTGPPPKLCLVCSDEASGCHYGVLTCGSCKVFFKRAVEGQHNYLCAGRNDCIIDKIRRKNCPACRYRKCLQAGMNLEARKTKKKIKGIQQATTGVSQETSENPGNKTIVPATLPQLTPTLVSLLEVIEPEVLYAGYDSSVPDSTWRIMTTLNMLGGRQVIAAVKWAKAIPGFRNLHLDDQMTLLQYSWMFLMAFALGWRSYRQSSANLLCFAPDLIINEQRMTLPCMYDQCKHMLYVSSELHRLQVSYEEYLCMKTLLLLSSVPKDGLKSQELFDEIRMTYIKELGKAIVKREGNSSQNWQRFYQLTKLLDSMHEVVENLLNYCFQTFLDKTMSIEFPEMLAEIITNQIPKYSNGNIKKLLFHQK
Procedure, shortened: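 Cells: GR-bla HeLa, endogenous GR with stably integrated GRE-beta-lactamase reporter. Treatment 18 h, 37 C, compounds delivered in DMSO. Detection via LiveBLAzer B/G FRET substrate, 2 h RT, fluorescence intensity.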

[9] = target: Glucocorticoid receptor (Homo sapiens) (UniProt P04150); experiment: qHTS assay to identify small molecule antagonists of the glucocorticoid receptor (GR) signaling pathway (AID 720692; active = well fitted inhibition curve with a large enough effect in the signal ratio in the repeat runs, not every such curve was filed as active; the % refers to the signal ratio)
Procedure, shortened: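 Quantitative HTS in antagonist format: HeLa cells expressing endogenous GR and a stably integrated GRE-bla reporter, stimulated with 5 nM dexamethasone (final) alongside test compounds for 18 h.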

[10] = qHTS assay to identify small molecule antagonists of the glucocorticoid receptor (GR) signaling pathway - cell viability counter screen (AID 720693); also: nearly all actives have a fitted effect of over 55% in size
[11] = qHTS assay for identifying genotoxic compounds that show differential cytotoxicity against isogenic chicken DT40 cell lines with known DNA damage response pathways - wild type cell line (AID 743012); also: nearly all actives have a fitted effect of over 60% in size
Procedure, shortened: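 Luminescent ATP viability signal (CellTiter-Glo, 30 min RT) recorded after wild type DT40 cells were incubated with compounds for 40 h at 37 C/5% CO2.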

[12] = qHTS assay for identifying genotoxic compounds that show differential cytotoxicity against isogenic chicken DT40 cell lines with known DNA damage response pathways - Rev3 mutant cell line (AID 743014); also: nearly all actives have a fitted effect of over 55% in size
[13] = qHTS assay for identifying genotoxic compounds that show differential cytotoxicity against isogenic chicken DT40 cell lines with known DNA damage response pathways - Rad54/Ku70 mutant cell line (AID 743015); also: nearly all actives have a fitted effect of over 60% in size
[14] = qHTS assay to identify small molecule antagonists of the androgen receptor (AR) signaling pathway - cell viability counter screen (AID 743033; also: nearly all actives have a fitted effect of over 45% in size)
[15] = target: Androgen receptor (Homo sapiens) (UniProt P10275); experiment: qHTS assay to identify small molecule antagonists of the androgen receptor (AR) signaling pathway (AID 743035; active = well fitted inhibition curve with a large enough effect in the signal ratio in the repeat runs, not every such curve was filed as active; the % refers to the signal ratio)
Sequence of Androgen receptor (Homo sapiens) (P10275 whole entry, looked up): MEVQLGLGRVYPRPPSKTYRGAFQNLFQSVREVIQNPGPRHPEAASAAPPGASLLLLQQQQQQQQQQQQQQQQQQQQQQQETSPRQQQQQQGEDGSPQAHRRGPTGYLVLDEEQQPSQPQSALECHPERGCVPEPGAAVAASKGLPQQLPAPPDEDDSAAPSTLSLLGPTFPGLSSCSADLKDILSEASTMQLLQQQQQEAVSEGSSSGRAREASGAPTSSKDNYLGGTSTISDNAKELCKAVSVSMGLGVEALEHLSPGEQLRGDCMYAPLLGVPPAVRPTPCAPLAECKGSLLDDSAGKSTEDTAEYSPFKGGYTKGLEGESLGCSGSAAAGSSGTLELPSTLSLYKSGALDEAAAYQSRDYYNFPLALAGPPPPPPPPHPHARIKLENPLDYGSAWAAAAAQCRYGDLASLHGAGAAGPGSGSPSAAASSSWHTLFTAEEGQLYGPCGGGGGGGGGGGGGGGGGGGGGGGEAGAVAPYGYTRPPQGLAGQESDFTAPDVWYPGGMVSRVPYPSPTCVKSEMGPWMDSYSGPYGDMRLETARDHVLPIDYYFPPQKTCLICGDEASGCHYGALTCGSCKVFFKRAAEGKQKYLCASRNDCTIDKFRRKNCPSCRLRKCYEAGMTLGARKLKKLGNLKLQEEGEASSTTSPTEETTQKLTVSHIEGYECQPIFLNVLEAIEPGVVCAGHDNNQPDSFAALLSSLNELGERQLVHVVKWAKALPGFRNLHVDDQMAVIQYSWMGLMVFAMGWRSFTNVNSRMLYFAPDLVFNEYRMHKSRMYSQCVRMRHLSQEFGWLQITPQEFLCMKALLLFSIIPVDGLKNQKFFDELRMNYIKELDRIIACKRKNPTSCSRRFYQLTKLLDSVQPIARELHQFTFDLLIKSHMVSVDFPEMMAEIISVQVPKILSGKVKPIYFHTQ
Procedure, shortened: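 Quantitative HTS of the Tox21 10K library used HEK293 AR-UAS-bla cells stimulated with R1881 alongside compound for 16 h at 37C, followed by beta-lactamase FRET detection (LiveBLAzer B/G, 2 h, RT).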

[16] = target: Androgen receptor (Homo sapiens) (UniProt P10275); experiment: qHTS assay to identify small molecule agonists of the androgen receptor (AR) signaling pathway using the MDA cell line (AID 743040; also: nearly all actives have a fitted effect of over 20% in size)
Procedure, shortened: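 Cell-based luciferase reporter: MDA-kb2, MMTV promoter (AR + GR response elements). 16 h compound exposure at 37C; ONE-Glo, 30 min RT, luminescence.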

[17] = qHTS assay to identify small molecule antagonists of the androgen receptor (AR) signaling pathway using the MDA cell line - cell viability counter screen (AID 743041; also: nearly all actives have a fitted effect of over 45% in size)
Procedure, shortened: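 In this qHTS counter assay, fluorescence intensity after CellTiter-Fluor addition indicated viability of MDA-kb2 AR-luc cells given compounds and R1881 for 16 h at 37C.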

[18] = target: Androgen receptor (Homo sapiens) (UniProt P10275); experiment: qHTS assay to identify small molecule antagonists of the androgen receptor (AR) signaling pathway using the MDA cell line (AID 743042; also: nearly all actives have a fitted effect of over 55% in size)
Procedure, shortened: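 MDA-kb2 cells (human breast carcinoma, stably carrying an MMTV-luciferase reporter responsive to AR and GR) were plated at 3,000 cells/well and preincubated 5 hr at 37C, then given compound plus R1881 agonist for 16 h. ONE-Glo luminescence was read.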

[19] = target: Estrogen receptor (Homo sapiens) (UniProt P03372); experiment: qHTS assay to identify small molecule antagonists of the estrogen receptor alpha (ER-alpha) signaling pathway (AID 743069; active = well fitted curve in the direction sought with a large enough effect in the signal ratio in the repeat runs, not every such curve was filed as active; the % refers to the signal ratio)
Sequence of Estrogen receptor (Homo sapiens) (P03372 whole entry, looked up): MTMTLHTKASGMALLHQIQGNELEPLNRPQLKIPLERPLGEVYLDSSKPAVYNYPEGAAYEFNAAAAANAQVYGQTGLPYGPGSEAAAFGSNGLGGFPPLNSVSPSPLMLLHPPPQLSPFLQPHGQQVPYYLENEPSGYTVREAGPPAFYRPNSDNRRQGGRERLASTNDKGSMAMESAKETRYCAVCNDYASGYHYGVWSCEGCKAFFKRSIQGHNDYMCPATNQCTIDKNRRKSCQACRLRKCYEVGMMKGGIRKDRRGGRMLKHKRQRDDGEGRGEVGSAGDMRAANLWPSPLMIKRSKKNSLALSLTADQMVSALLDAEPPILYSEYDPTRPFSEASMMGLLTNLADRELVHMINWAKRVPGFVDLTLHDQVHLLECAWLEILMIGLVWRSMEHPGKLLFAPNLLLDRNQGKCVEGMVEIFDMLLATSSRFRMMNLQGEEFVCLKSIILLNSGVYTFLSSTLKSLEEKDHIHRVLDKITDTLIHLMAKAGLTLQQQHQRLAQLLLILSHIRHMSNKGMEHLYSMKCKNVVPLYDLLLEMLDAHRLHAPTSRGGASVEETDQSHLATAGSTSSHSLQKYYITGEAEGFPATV
Procedure, shortened: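 A 17beta-estradiol challenge was applied right after compound transfer to ER-alpha-UAS-bla HEK293 cells previously kept in charcoal-stripped serum. Plates stood 18 hr at 37C and 5% CO2; fluorescence was read following 2 hr FRET substrate loading at room temperature.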

[20] = qHTS assay to identify small molecule antagonists of the estrogen receptor alpha (ER-alpha) signaling pathway - cell viability counter screen (AID 743074; calls by dose curve;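 also: HEK293 cells carrying ER-alpha-UAS-bla reporter stimulated with 17beta-estradiol; nearly all actives have a fitted effect of over 45% in size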)
[21] = target: Estrogen receptor (Homo sapiens) (UniProt P03372); experiment: qHTS assay to identify small molecule agonists of the estrogen receptor alpha (ER-alpha) signaling pathway (AID 743075; calls by dose curve;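 also: HEK293 GripTite cells with ER-alpha and UAS-driven beta-lactamase reporter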)
[22] = target: Estrogen receptor (Homo sapiens) (UniProt P03372); experiment: qHTS assay to identify small molecule agonists of the estrogen receptor alpha (ER-alpha) signaling pathway using the BG1 cell line (AID 743079); also: nearly all actives have a fitted effect of over 20% in size
[23] = qHTS assay to identify small molecule antagonists of the estrogen receptor alpha (ER-alpha) signaling pathway using the BG1 cell line (AID 743080; calls by dose curve;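 also: BG1 cells stimulated with 17beta-estradiol alongside compound; series mostly up to about 70 µM; nearly all actives have a fitted effect of over 25% in size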)
Procedure, shortened: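 BG1Luc4E2, endogenous ER-alpha, 4xERE-luc; 5 d charcoal-stripped FBS, phenol red free; 24 h plating; cpd + 17beta-estradiol 21.5 h, 37 C/5% CO2; CellTiter-Fluor viability 30 min, then ONE-Glo luciferase 30 min RT.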

[24] = qHTS assay to identify small molecule antagonists of the estrogen receptor alpha (ER-alpha) signaling pathway using the BG1 cell line - cell viability counter screen (AID 743081);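 also: compound given together with 17beta-estradiol as the ER stimulus; series mostly up to about 70 µM; nearly all actives have a fitted effect of over 45% in size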
[25] = qHTS assay to identify aromatase inhibitors - cell viability counter screen (AID 743084)
[26] = target: Aryl hydrocarbon receptor (Homo sapiens) (UniProt P35869); experiment: qHTS assay to identify small molecule that activate the aryl hydrocarbon receptor (AhR) signaling pathway (AID 743085);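 also: HG2L7.5c1 human HepG2 liver cells with stably integrated DRE-driven firefly reporter; series mostly up to about 70 µM; nearly all actives have a fitted effect of over 15% in size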
Sequence of Aryl hydrocarbon receptor (Homo sapiens) (P35869 whole entry, looked up): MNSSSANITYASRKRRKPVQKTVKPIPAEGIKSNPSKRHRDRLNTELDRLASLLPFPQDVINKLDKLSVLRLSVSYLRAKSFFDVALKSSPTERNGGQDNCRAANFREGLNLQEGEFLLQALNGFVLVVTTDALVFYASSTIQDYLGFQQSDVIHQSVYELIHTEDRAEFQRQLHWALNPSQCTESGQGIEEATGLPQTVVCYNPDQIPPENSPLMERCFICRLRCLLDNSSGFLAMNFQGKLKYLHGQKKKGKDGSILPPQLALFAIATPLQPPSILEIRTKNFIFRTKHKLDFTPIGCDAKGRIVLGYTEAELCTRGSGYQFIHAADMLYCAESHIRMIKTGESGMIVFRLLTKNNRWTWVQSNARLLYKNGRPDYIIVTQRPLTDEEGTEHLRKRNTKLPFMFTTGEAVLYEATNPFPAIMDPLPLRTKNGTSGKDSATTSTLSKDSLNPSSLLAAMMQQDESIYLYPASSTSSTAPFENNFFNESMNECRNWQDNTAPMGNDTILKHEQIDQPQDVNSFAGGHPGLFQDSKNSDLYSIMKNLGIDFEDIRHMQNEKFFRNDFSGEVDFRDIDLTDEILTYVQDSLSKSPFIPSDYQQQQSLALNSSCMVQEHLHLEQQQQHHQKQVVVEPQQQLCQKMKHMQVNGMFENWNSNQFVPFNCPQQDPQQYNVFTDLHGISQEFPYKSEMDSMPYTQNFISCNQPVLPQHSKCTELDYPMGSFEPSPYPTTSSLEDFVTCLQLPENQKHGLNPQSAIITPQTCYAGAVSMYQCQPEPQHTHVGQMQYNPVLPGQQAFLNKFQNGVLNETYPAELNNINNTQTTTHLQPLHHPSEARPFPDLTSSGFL
Procedure, shortened: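 24 h compound exposure, 37C, HepG2-derived HG2L7.5c1 cells with DRE-responsive luciferase. Readouts: fluorescence viability, then luminescence at room temperature after 30 min.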

[27] = qHTS assay to identify small molecule that activate the aryl hydrocarbon receptor (AhR) signaling pathway - cell viability counter screen (AID 743086)
Procedure, shortened: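 HepG2-AhR-luc (HG2L7.5c1) cells, 4000/well, were preincubated 5 h at 37C, exposed to compound in qHTS format for 24 hr at 37C, then given CellTiter-Fluor for 30 min; viability was read as fluorescence in the reporter wells.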

[28] = target: Peroxisome proliferator-activated receptor gamma (Homo sapiens) (UniProt P37231); experiment: qHTS assay to identify small molecule agonists of the peroxisome proliferator-activated receptor gamma (PPARg) signaling pathway (AID 743094; active = well fitted activation curve with a large enough effect in the signal ratio in the repeat runs, not every such curve was filed as active; the % refers to the signal ratio)
Sequence of Peroxisome proliferator-activated receptor gamma (Homo sapiens) (P37231 whole entry, looked up): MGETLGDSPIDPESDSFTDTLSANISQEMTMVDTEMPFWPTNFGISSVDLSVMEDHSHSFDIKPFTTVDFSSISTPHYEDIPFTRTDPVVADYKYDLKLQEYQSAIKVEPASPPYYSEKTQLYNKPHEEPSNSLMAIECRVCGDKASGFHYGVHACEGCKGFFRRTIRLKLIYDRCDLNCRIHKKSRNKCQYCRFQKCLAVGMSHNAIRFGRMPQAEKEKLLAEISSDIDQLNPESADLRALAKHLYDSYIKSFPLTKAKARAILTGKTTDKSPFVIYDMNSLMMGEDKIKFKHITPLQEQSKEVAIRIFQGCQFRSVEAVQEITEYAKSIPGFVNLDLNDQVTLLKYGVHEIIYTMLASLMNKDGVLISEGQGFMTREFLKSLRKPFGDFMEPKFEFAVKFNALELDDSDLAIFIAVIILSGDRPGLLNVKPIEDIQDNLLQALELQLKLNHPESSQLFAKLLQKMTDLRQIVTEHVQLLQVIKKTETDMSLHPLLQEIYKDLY
Procedure, shortened: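 Reporter activation was scored by fluorescence of cleaved LiveBLAzer B/G substrate (1 h, room temperature) in PPARg-bla HEK293H cells previously treated 17 h at 37C with DMSO-dissolved compounds.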

Measured: Potency

Nc1ncnc2c1ncn2CCOCP(=O)(O)O
inactive: [1] | Aromatase (Homo sapiens)

CN1C(=O)N(c2ccccc2Br)Cc2cnc(Nc3ccc4c(c3)OCC(CO)O4)nc21 (configuration not stated)
inactive: [2]

CCCCCCCCCCC[C@@H](C[C@@H]1OC(=O)[C@H]1CCCCCC)OC(=O)[C@H](CC(C)C)NC=O
inactive: [2]

CNC(C)[C@@H]1CC[C@@H](N)[C@@H](O[C@H]2[C@H](O)[C@@H](O[C@H]3OC[C@](C)(O)[C@H](NC)[C@H]3O)[C@H](N)C[C@@H]2N)O1 (some centres not stated)
not listed: [2]
inactive: all other assays above
